Measured values published in PubChem BioAssay (NCATS).
Results filed as inconclusive are left out. The source made the active and inactive calls. Calls follow the shape of the dose curve; as a rule, active = well fitted curve in the direction sought with a large enough effect; inconclusive = small, poorly fitted or top-dose-only effect, or another doubt; inactive = no such curve, though single readings can be large; an effect the other way counts as inactive or inconclusive.

Key:
[1] = Quantitative highthroughput screen to assess conditional lethalithy of NOMO1 cells grown in RPMI1640 with untreated serum (RPMI+s) (AID 1963876); also: nearly all actives have a fitted effect of over 35% in size
Procedure, shortened: (§1)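 Each medium arm—HPLM with 10% dialyzed FBS, or RPMI1640 with 5 mM glucose and 10% untreated or dialyzed FBS—was screened against an 11-point, 3-fold compound titration for 48 h at 37 °C, with CellTiter-Glo luminescence as endpoint.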

[2] = Quantitative highthroughput screen to assess conditional lethalithy of P12 Ichikawa cells grown in Human Plasma-Like Medium with dialyzed fetal bovine serum (HPLM+ds) (AID 1963879); details: Potency: viability; also: nearly all actives have a fitted effect of over 35% in size; as to viability: series mostly up to about 46 µM
Procedure, shortened: as §1

[3] = Quantitative highthroughput screen to assess conditional lethalithy of P12 Ichikawa cells grown in RPMI1640 with dialyzed fetal bovine serum (RPMI+ds) (AID 1963880); details: Potency: P12-Ichikawa viability; also: nearly all actives have a fitted effect of over 35% in size
Procedure, shortened: as §1

[4] = Quantitative highthroughput screen to assess conditional lethalithy of P12 Ichikawa cells grown in RPMI1640 with untreated serum (RPMI+s) (AID 1963881); details: Potency: viability; also: nearly all actives have a fitted effect of over 35% in size; as to viability: series mostly up to about 46 µM
Procedure, shortened: as §1

[5] = Quantitative highthroughput screen to assess conditional lethalithy of SEM cells grown in Human Plasma-Like Medium with dialyzed fetal bovine serum (HPLM+ds) (AID 1963882); also: nearly all actives have a fitted effect of over 35% in size; as to viability: series mostly up to about 46 µM
Procedure, shortened: as §1

[6] = Quantitative highthroughput screen to assess conditional lethalithy of SEM cells grown in RPMI1640 with unreated serum (RPMI+s) (AID 1963883); also: nearly all actives have a fitted effect of over 35% in size
Procedure, shortened: as §1

[7] = Quantitative highthroughput screen to assess conditional lethalithy of NOMO1 cells grown in Human Plasma-Like Medium with dialyzed fetal bovine serum (HPLM+ds) (AID 1963878); also: nearly all actives have a fitted effect of over 35% in size
Procedure, shortened: as §1

[8] = Cellular viability qHTS for adrenocortical cancer (ACC) cell line SW-13 (AID 1963989); details: SW-13 ACC cells viability, CellTiter-Glo, 48 h; activity (max response): active compounds read low; also: nearly all actives have a fitted effect of over 65% in size
Procedure, shortened: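 Viability was read as CellTiter-Glo luminescence after 48 h compound treatment (up to 46 uM final) of SW-13 cells grown serum-free; titration curves were fit with a four-parameter logistic model to give IC50 and efficacy.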

[9] = Cellular viability qHTS for adrenocortical cancer (ACC) cell line NCI-H295R (AID 1963990); also: nearly all actives have a fitted effect of over 60% in size
Procedure, shortened: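 CellTiter-Glo ATP luminescence, read 48 h after compound addition, measured viability of NCI-H295R adrenocortical cells grown serum-free with ITS. Final concentrations spanned up to 46 uM. Data normalized to DMSO and doxorubicin, fitted for IC50 and maximal response.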

[10] = Quantitative highthroughput screen to assess conditional lethalithy of SEM cells grown in RPMI1640 with dialyzed fetal bovine serum (RPMI+ds) (AID 1963884); also: nearly all actives have a fitted effect of over 35% in size; as to viability: series mostly up to about 46 µM
Procedure, shortened: as §1

Measured: Potency
Potency is read from the fitted curve at half-maximal effect.

COc1ccnc2[nH]cc(C(=O)C(=O)N3CCN(C(=O)c4ccccc4)C[C@@H]3C)c12
inactive: [1] | [2] | [3] | [4] | [5] | [6]

O=C(O)c1c(Cl)c(Cl)c(Cl)c(Cl)c1-c1c2cc(I)c(=O)c(I)c-2oc2c(I)c(O)c(I)cc12
active: [1] 16.6 µM | [8] 12.6 µM | [9] 14.1 µM
inactive: [7]

Cc1nc2cnc3ccc(C#Cc4cccnc4)cc3c2n1-c1ccc(C(C)(C)C#N)cc1
active: [1] 1.32 µM | [7] 0.209 µM | [6] 132 nM | [9] 0.891 µM

C=CCNC1=C2C[C@@H](C)C[C@H](OC)[C@@H](O)[C@@H](C)C=C(C)[C@H](OC(N)=O)[C@@H](OC)C=CC=C(C)C(=O)NC(=CC1=O)C2=O
active: [1] 5.26 µM | [7] 5.9 µM | [5] 526 nM | [6] 332 nM | [10] 332 nM

CC(N[C@H]1CCCC[C@H]1NC(=O)c1ccc(Cl)cc1)c1cccc2ccccc12 (stereo not given in full)
active: [1] 8.33 µM | [7] 5.26 µM | [8] 25.1 µM | [9] 7.08 µM
inactive: [5] | [6] | [10]

CC1(C)O[C@H]2C[C@@H]3[C@H]4CCC5=CC(=O)C=C[C@]5(C)[C@@]4(F)[C@@H](O)C[C@]3(C)[C@]2(C(=O)CO)O1
active: [1] 9.35 µM | [2] 1.48 µM | [3] 264 nM | [4] 743 nM

CC(C)=CCCC(C)=CCCC(C)=CCCC(C)=CCCC(C)=CCCC(C)=CCCC(C)=CCCC(C)=CCCC(C)=CCO
inactive: [1] | [7] | [3] | [4] | [5]
